Source: PubChem BioAssay (NCI)
This is part of a sample that, as a whole, favours compounds with a hit. Of some 79,000 tested, about 15% had one in any assay. Rule as the data show it: active = growth inhibition above about 70%; inactive = the rest.

What was measured:
[1] = NCI Yeast Anticancer Drug Screen. Data for the rad50 strain (AID 155);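 also: 0% = growth of vehicle-only cultures of the same strain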; settings: S. cerevisiae rad50 strain growth inhibition, hits give high values; at 50.0 µM unless noted
Summary of the method: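 Inhibition values express reduced yeast growth in compound-treated cultures relative to vehicle-treated controls.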

[2] = NCI Yeast Anticancer Drug Screen. Data for the mec2-1 strain (AID 157); settings: S. cerevisiae mec2-1 strain, hits give high values; at 50.0 µM unless noted
Summary of the method: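 Test agents were screened against the mec2-1 yeast strain, with defined DNA repair or cell cycle alteration. Growth was scored as inhibition against vehicle-only controls.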

[3] = NCI Yeast Anticancer Drug Screen. Data for the sgs1 mgt1 strain (AID 161);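 also: 0% = growth of cultures given vehicle only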; settings: S. cerevisiae sgs1 mgt1 strain, hits give high values; at 50.0 µM unless noted
Summary of the method: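 Read-out: growth inhibition vs vehicle controls. Cells: mutant yeast strain deficient in DNA damage repair.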

[4] = NCI Yeast Anticancer Drug Screen. Data for the cln2 rad14 strain (AID 165);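 also: 0% = growth equal to vehicle treated cultures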; settings: S. cerevisiae cln2 rad14 strain, hits give high values; at 50.0 µM unless noted
Summary of the method: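 Growth of compound-exposed yeast (cln2 rad14 genotype) measured and expressed as inhibition relative to vehicle.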

[5] = NCI Yeast Anticancer Drug Screen. Data for the bub3 strain (AID 167); settings: S. cerevisiae bub3 mutant strain, hits give high values; at 50.0 µM unless noted
Summary of the method: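 Steps: expose the mutant yeast strain to compound; grow alongside vehicle-treated cultures; measure growth; express inhibition against the vehicle cultures.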

[6] = NCI Yeast Anticancer Drug Screen. Data for the mlh1 rad18 strain (AID 175); settings: S. cerevisiae mlh1 rad18 strain growth inhibition, hits give high values; at 50.0 µM unless noted
Summary of the method: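 In this whole-cell yeast screen, a strain with altered DNA damage repair is challenged with compound, and its growth is measured against matched vehicle-treated controls.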

Measured: growth inhibition

O=C(c1ccccc1)N1CCC(Nc2nccs2)O1 (stereo unspecified)
inactive: [1] -37.4% | [2] -26.1% | [3] -11.4% | [4] -9.75% | [5] -8.15% | [6] -2.35%

CN(C)Cc1ccccc1CC1(O)CCCC1
inactive: [1] 19.6% | [2] -2.75% | [3] -4.3% | [4] -10.1% | [5] 0.3% | [6] -12.5%

COC(=O)CCCCC(=O)OC
inactive: [1] 35.9% | [2] -0.3% | [3] 15.1% | [4] -1.9% | [5] -9% | [6] 13.4%

CC1C=NNC1=O (stereo unspecified)
inactive: [1] 19.9% | [2] -30.8% | [3] 23.5% | [4] 3.4% | [5] -0.05% | [6] 4.5%

CCOc1ccccc1N=Nc1c(-c2ccccc2)nn(C(=O)CC(=O)Nc2cccc(Cl)c2)c1-c1ccccc1
inactive: [1] 12.6% | [2] -13.9% | [3] 40.9% | [4] 9.2% | [5] 26.2% | [6] 22.2%

Clc1ccc2[nH]c3c(c2c1)CCCC3
inactive: [1] 10.7% | [2] 0.45% | [3] 28.4% | [4] 1.6% | [5] 2.55% | [6] 28.8%

O=C(CCS(=O)(=O)CCC(=O)c1ccccc1)c1ccccc1
inactive: [1] -12.3% | [2] 11.8% | [3] 2.25% | [4] -6.35% | [5] -4.4% | [6] 3.1%

CO/C(=N\N=C\c1ccc(C(F)(F)F)cc1)c1ccncc1
inactive: [1] 54.5% | [2] 18.9% | [3] 35.3% | [4] 22.4% | [5] 30.9% | [6] 15.3%

CC(O)C(=O)N(CCO)c1ccccc1 (stereo unspecified)
inactive: [1] 13.4% | [2] 1.2% | [3] -5.5% | [4] 3.25% | [5] 2.2% | [6] -21.4%

N#C/C(=C\c1ccco1)C1CCC([N+](=O)[O-])CC1 (stereo unspecified)
inactive: [1] -5.05% | [2] -1.5% | [3] 4.35% | [4] -101% | [5] 2.85% | [6] -4.85%

O=[N+]([O-])c1ccc(N2N=NC(c3ccccc3)C2(c2ccccc2)N2CCOCC2)cc1 (stereo unspecified)
inactive: [1] 29.6% | [2] -0.9% | [3] 28.4% | [4] 16.7% | [5] 0.95% | [6] 14.6%

NC(=S)/N=C/c1c(O)c2ccccc2oc1=O
inactive: [1] -15.8% | [2] 3.95% | [3] -37.5% | [4] 3.5% | [5] -12.7% | [6] -35%

C=C(Br)CNC(=O)C(O)(c1ccccc1)c1ccccc1
inactive: [1] -4.15% | [2] 3.65% | [3] 0% | [4] -15.6% | [5] 5.15% | [6] -16.9%

COc1ccc2c(c1)-c1c(ccc(OC)c1O)CC(c1ccccc1)[N+](C)(C)CC2 (stereo unspecified)
inactive: [1] -5.8% | [2] 10.7% | [3] -5.55% | [4] -12.4% | [5] 2.25% | [6] -2.5%

COc1ccc(C)cc1NC(=O)Nc1ccccc1F
inactive: [1] 6.9% | [2] 15.2% | [3] 6.15% | [4] 3.3% | [5] -0.4% | [6] 5.15%

C/C(=C/CC1=C(O)c2ccccc2C(=O)C1=O)CO
inactive: [1] 23% | [2] 32.9% | [3] 51.7% | [4] 32.8% | [5] 26% | [6] 33.8%

CNC(=O)N(CCCCC(NC(C)=O)C(=O)NCc1ccccc1)Cc1ccccc1 (stereo unspecified)
inactive: [1] -12.3% | [2] -23.2% | [3] -15.8% | [4] -12.4% | [5] -7.1% | [6] -12.8%

COc1ccc(C=O)cc1OCc1ccccc1
inactive: [1] -10.2% | [2] -29.4% | [3] -3.15% | [4] -7.35% | [5] -18.2% | [6] 7.55%

O=C(O)COc1ccc(C2CCc3ccccc32)cc1 (stereo unspecified)
inactive: [1] 19.7% | [2] 7.3% | [3] -3.85% | [4] 16% | [5] 8.25% | [6] 0.7%

CN(N=O)C(=O)NCCn1cnc2c(=O)[nH]cnc21
inactive: [1] -6.55% | [2] 14.4% | [3] -5.35% | [4] -56.8% | [5] 1.2% | [6] -11.8%

COc1ccc(NC2Oc3cc4c(cc3C(c3cc(OC)c(O)c(OC)c3)C2C)OCO4)cc1 (stereo unspecified)
inactive: [1] 5.1% | [2] 0.1% | [3] -6.15% | [4] 2.65% | [5] 6.6% | [6] 4.8%

COC(OC)C(C)=O
inactive: [1] -13.1% | [2] -19.8% | [3] -18.9% | [4] -16.9% | [5] -15.5% | [6] 5.35%

Nc1nc(N)c(CCCCc2ccccc2)c(Cc2ccccc2)n1
inactive: [1] -10.2% | [2] -10.5% | [3] -2% | [4] -40% | [5] 3.7% | [6] -7.4%

CCCCOC(=O)c1ccccc1C(=O)Nc1ccccc1
inactive: [1] 7.6% | [2] 12.6% | [3] 2% | [4] 2.1% | [5] 4.4% | [6] -19.7%

CC(C)N1C(=O)N(Cl)C2C1N(Cl)C(=O)N2Cl (stereo unspecified)
inactive: [1] 15% | [2] -0.4% | [3] -6.7% | [4] 22.6% | [5] -3.55% | [6] 53.9%

CN(/N=C/c1cccs1)c1ccc(Cl)cc1[N+](=O)[O-]
inactive: [1] -29.4% | [2] -8.95% | [3] -13.8% | [4] 0.95% | [5] -7.45% | [6] -1%

COC(=O)CSSC(C)C
inactive: [1] -29.2% | [2] -15.3% | [3] -22.1% | [4] 5.1% | [5] 6.4% | [6] -59.1%

CC1CC(=O)c2c(ccc3c2C(=O)c2cccc(O)c2C3=O)C1 (stereo unspecified)
inactive: [1] -3.55% | [2] -0.45% | [3] 40.2% | [4] 24.8% | [5] -1.05% | [6] 52.8%

CCOC(=O)C(CC/C=C\c1ccccc1)N1CCC[C@H]1C(=O)OC (stereo partly specified)
inactive: [1] -7.9% | [2] -5% | [3] -11.9% | [4] 9.55% | [5] 2.75% | [6] -13.3%

N#Cc1c[nH]c(=O)[nH]c1=O
inactive: [1] -25.3% | [2] -25.4% | [3] -13.4% | [4] 2.15% | [5] 1.85% | [6] -45.6%

O=C(Nc1ccccc1)Nc1ccc2c(c1)oc1ccccc12
inactive: [1] 8.85% | [2] 6.7% | [3] 9.6% | [4] 28% | [5] 10.9% | [6] 25.6%

CCc1n[nH]c(=O)n1-n1c(C)ccc1C
inactive: [1] -15.8% | [2] -25.9% | [3] -5.2% | [4] 3.15% | [5] -33% | [6] -15.2%

C1CCN(CCC2CCNCC2)CC1
inactive: [1] -5.4% | [2] -18.3% | [3] -12.1% | [4] 1.8% | [5] 7.65% | [6] -1.6%

CN1C(=O)n2c(nc3ccccc32)C(Cl)(Cl)C1=O
inactive: [1] 13.8% | [2] 10.3% | [3] 3.25% | [4] 20.4% | [5] 34.7% | [6] 42%

Cc1c(C)c(C(=O)Cc2ccccc2)c(C)c(C(=O)Cc2ccccc2)c1C
inactive: [1] 19.6% | [2] -1.8% | [3] -15.3% | [4] 12.3% | [5] 5.55% | [6] 0.65%

O=C(O)CC(O)(c1ccccc1)c1ccccc1
inactive: [1] 0.05% | [2] -1.7% | [3] -5.05% | [4] -7.9% | [5] 1.4% | [6] 0%

CC1(C)C2CCC3(C2)CS(=O)(=O)N2OC231 (stereo unspecified)
inactive: [1] 6.55% | [2] -35.9% | [3] -31.1% | [4] -20.1% | [5] -26.9% | [6] -9.7%

COC(=O)C1(C)C=C(Nc2ccccc2)C(=O)N1c1ccccc1 (stereo unspecified)
inactive: [1] -3.45% | [2] -19.8% | [3] 6.2% | [4] 21.8% | [5] 23.4% | [6] 2.25%

Cc1ccc(NC(=O)C2CCCCC2)cc1
inactive: [1] 5.85% | [2] 3.3% | [3] -6.6% | [4] 10.6% | [5] -6.25% | [6] -1.6%

CC(C)C1=CCC2C(=C1)CCC1C(C)(N=C=O)CCCC21C (stereo unspecified)
inactive: [1] -28.6% | [2] -10.1% | [3] -7.7% | [4] -51.8% | [5] 38.8% | [6] -4%

Cc1ccc(C=NC23CC4CC(CC(C4)C2)C3)cc1
inactive: [1] -3.3% | [2] -28.6% | [3] -24.2% | [4] -24.9% | [5] -35.9% | [6] -20.4%
